Source: PubChem BioAssay (National Center for Advancing Translational Sciences (NCATS))
KB-3-1 tox: KB-3-1 parental cell cytotoxicity; KB-3-1 viability, CellTiter-Glo ATP luminescence, 72 h; Potency, µM (titrated, usually from 46.1 µM), actives largely listed as cytotoxic; 1.4% of 400,000 active; also: % is scaled to controls: 0 for no effect and ±100 for the full control effect; nearly all actives have a fitted effect of over 60% in size
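72 h, 37 °C compound treatment of KB-3-1 parental cells; CellTiter-Glo added, 10 min, luminescence read. Data corrected against DMSO-only plates and normalized before curve fitting.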
RGS4 inh: human RGS4 inhibition; P49798; Transcreener GDP fluorescence polarization, RGS4-accelerated GTP hydrolysis; Potency, µM (highest dose often 114 µM), without a hit: at the top dose activity change, negative = inhibition, usual class: inhibitors; 0.039% of 390,000 active; AID 504845; also: % is scaled to controls: 0 for no effect and ±100 for the full control effect; nearly all actives have a fitted effect of over 75% in size
Target sequence (P49798 whole entry, looked up): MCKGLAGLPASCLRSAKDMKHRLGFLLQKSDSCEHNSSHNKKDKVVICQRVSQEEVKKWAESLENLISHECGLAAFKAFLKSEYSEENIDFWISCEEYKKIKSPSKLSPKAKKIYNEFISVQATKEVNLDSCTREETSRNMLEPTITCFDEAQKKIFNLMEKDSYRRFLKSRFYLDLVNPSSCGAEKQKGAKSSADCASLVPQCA
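MLSMR compounds (23 nl, pin-transferred) preincubated 10 min at room temperature with a 500nM (2x) first reagent, then RGS4 at 900nM (2x) plus Transcreener GDP mix added; fluorescence polarization (620/688 nm) read before and after 90 min at 30 °C.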
KB-V1 cytotox: KB-V1 MDR subline cytotoxicity. KB-V1 MDR cells viability, CellTiter-Glo, 72 h. Potency, µM (series often up to 46.1 µM), usual class: cytotoxic. 3.4% of 400,000 active. AID 1347076; also: % is scaled to controls: 0 for no effect and ±100 for the full control effect; nearly all actives have a fitted effect of over 60% in size
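qHTS viability screen in drug-selected KB-V1 MDR cells: 72 h compound treatment at 37 degrees C, ATP luminescence end point.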
TSG101-PTAP inh: blocks PTAP/TSG101 interaction to inhibit HIV-1 budding | Q99816 | Fluorescence polarization, FITC-PTAP peptide / Tsg101 binding | Potency, µM (highest dose often 115 µM), for the others: top-dose activity change, negative = inhibition, actives largely listed as inhibitors | 340,000 tested, under 10 active | AID 493005; active = well fitted inhibition curve with a large enough effect in the main read-out, with a control signal flat, not every such curve was filed as active; inconclusive = small, poorly fitted or top-dose-only effect, or effect the other way, or a change in a side signal; inactive = no such curve, though single readings can be large or run the other way; also: % of control where 0% means no effect
Target sequence (Q99816 whole entry, looked up): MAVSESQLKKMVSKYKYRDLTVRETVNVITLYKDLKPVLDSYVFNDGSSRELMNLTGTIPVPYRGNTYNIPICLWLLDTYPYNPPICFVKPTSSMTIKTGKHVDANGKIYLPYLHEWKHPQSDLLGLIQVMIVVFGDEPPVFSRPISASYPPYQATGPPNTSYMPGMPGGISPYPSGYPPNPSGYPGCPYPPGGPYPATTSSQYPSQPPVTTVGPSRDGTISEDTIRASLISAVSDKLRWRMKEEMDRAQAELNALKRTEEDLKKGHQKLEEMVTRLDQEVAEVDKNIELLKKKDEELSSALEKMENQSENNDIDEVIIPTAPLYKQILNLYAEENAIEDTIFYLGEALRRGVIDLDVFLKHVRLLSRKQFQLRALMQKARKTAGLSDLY
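Steps: Tsg101 binding domain dispensed (10 uM final), compounds pinned in DMSO, FITC-labeled PTAP-motif peptide added (50 nM final); after 20 min binding at room temperature, polarization measured.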
MCF10A rereplic: DNA re-replication induction in MCF 10a cells. 2.9% of 350,000 active. Potency, µM (titrated, usually from 46.1 µM), inactives show top-dose activity, positive = re-replication, actives largely listed as activators. MCF 10A DNA re-replication, Hoechst nuclear intensity, 48 h; also: % of control where 0% means no effect; nearly all actives have a fitted effect of over 50% in size
SW480 rerep: inducers of DNA re-replication in SW480 colon cancer cells. 1.8% of 340,000 active. Potency, µM (highest dose often 46.1 µM), without a hit: at the top dose re-replication activation, hits mostly activators. AID 624297. SW480 DNA re-replication, Hoechst DNA content imaging, 48 h; also: % of control where 0% means no effect; nearly all actives have a fitted effect of over 55% in size
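Quantitative HTS format with DMSO vehicle controls; 48 hr drug incubation at 37 C, then 40 min Hoechst staining and scanning imager measurement at 405 nm excitation.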
* hit, by the source's call; [ ] = remark or other dose. Compounds with a hit are over-represented: about 6.6% of the library has one in this group of screens. Unless noted, calls follow the shape of the dose curve; as a rule, active = well fitted curve in the direction sought with a large enough effect; inconclusive = small, poorly fitted or top-dose-only effect, or another doubt; inactive = no such curve, though single readings can be large; an effect the other way counts as inactive or inconclusive. Potency is read from the fitted curve at half-maximal effect.

Results for Fc1ccc(Cc2nnc(-c3cccs3)o2)cc1 ?
KB-3-1 tox: inactive; RGS4 inh: -26%; KB-V1 cytotox: inactive; TSG101-PTAP inh: -3%; MCF10A rereplic: -4%; SW480 rerep: -5%

How did COCCCn1c(=N)c(C(=O)NCC2CCCO2)cc2c(=O)n3cccc(C)c3nc21 (configuration not stated) do in these assays?
KB-3-1 tox: inconclusive; RGS4 inh: -1%; KB-V1 cytotox: inconclusive; TSG101-PTAP inh: -6%; MCF10A rereplic: 13µM*; SW480 rerep: 6.5µM*

What do the screens show for `Cc1cccc(OCCCCn2nnc3sc4c(c3c2=O)CCC(C)C4)c1` (configuration not stated)?
KB-3-1 tox: inactive; RGS4 inh: -8%; KB-V1 cytotox: inactive

How did CC(=O)c1cccc(NC(=O)C2Cc3c(-c4cccc(C(C)=O)c4)ccnc3O2)c1 (configuration not stated) do in these assays?
KB-3-1 tox: inactive; KB-V1 cytotox: 21µM*

Results for Cc1cccn2c(=O)c3cc(C(=O)NCCc4ccccc4)c(=N)n(CC4CCCO4)c3nc12 (configuration not stated) ?
KB-3-1 tox: inactive; RGS4 inh: 10%; KB-V1 cytotox: inactive; TSG101-PTAP inh: -13%; MCF10A rereplic: inconclusive; SW480 rerep: -5%

How did C=CC(C)(C)c1[nH]cnc1/C=C1\NC(=O)C(C(C)C)NC1=O (configuration not stated) do in these assays?
KB-3-1 tox: 5.8µM*; RGS4 inh: 3%; KB-V1 cytotox: inactive; TSG101-PTAP inh: 0%; MCF10A rereplic: inconclusive; SW480 rerep: inconclusive

What do the screens show for `COc1ccc(OC)c(C2CC(=O)c3c([nH]c(C(=O)OCC4CCCO4)c3C)C2)c1` (configuration not stated)?
KB-3-1 tox: 9.2µM*; RGS4 inh: -11%; KB-V1 cytotox: inconclusive; TSG101-PTAP inh: 1%; MCF10A rereplic: 15µM*; SW480 rerep: inconclusive

Results for Cc1ccc(C(=O)N2c3nc(-c4ccco4)nn3C3(CCCCC3)[C@@H]3CCCC[C@@H]32)cc1 ?
RGS4 inh: -39%

What do the screens show for `Cc1cc(Nc2ccccc2C(=O)O)n(-c2cccc(Cl)c2)n1`?
KB-3-1 tox: inactive; RGS4 inh: 17%; KB-V1 cytotox: inactive; TSG101-PTAP inh: -7%; MCF10A rereplic: -1%; SW480 rerep: 5.2µM*

Results for Nc1c(C(=O)NCCN2CCOCC2)c2nc3ccccc3nc2n1CCc1ccccc1 ?
KB-3-1 tox: inactive; RGS4 inh: 17%; KB-V1 cytotox: 23µM*; TSG101-PTAP inh: -11%; MCF10A rereplic: 1.8µM*; SW480 rerep: 16µM*

How did Cc1cccc(C)c1OCC(=O)NCC1(N2CCOCC2)CCCCC1 do in these assays?
RGS4 inh: 36%

How did COc1ccc(/C=C/c2nc(C#N)c(N3CCC(C(N)=O)CC3)o2)cc1OC do in these assays?
RGS4 inh: -8%

What do the screens show for `Cc1ccc(-n2nc3ccc(N)cc3n2)cc1Cl`?
KB-3-1 tox: inactive; RGS4 inh: 8%; KB-V1 cytotox: inactive; TSG101-PTAP inh: -1%; MCF10A rereplic: inconclusive; SW480 rerep: 26%

How did CCN(c1ccccc1)S(=O)(=O)c1ccc(NC(=O)c2nc(S(C)(=O)=O)ncc2Cl)cc1 do in these assays?
KB-3-1 tox: 5.2µM*; RGS4 inh: inconclusive; KB-V1 cytotox: inconclusive; TSG101-PTAP inh: -11%; MCF10A rereplic: inconclusive; SW480 rerep: 5.2µM*

Results for COc1cnc(-c2ccccn2)nc1Sc1c(Cl)cccc1Cl ?
KB-3-1 tox: inconclusive; RGS4 inh: 13%; KB-V1 cytotox: 2.9µM*; TSG101-PTAP inh: -11%; MCF10A rereplic: inconclusive; SW480 rerep: 15µM*

Results for CC1(C)Cc2c(sc3ncnc(NNC(=S)NCc4ccccc4)c23)CO1 ?
KB-3-1 tox: 5.2µM*; RGS4 inh: -23%; KB-V1 cytotox: inconclusive; TSG101-PTAP inh: 1%; MCF10A rereplic: 3.3µM*; SW480 rerep: 3.7µM*

How did O=C(c1cccc(C(=O)N2CCN(c3ccccc3)CC2)c1)N1CCN(c2ccccc2)CC1 do in these assays?
KB-3-1 tox: inactive; RGS4 inh: 20%; KB-V1 cytotox: inconclusive; TSG101-PTAP inh: -2%; MCF10A rereplic: 1%; SW480 rerep: -2%

How did COc1ccc2oc(=O)c(-c3cn4ccc(C)cc4n3)cc2c1 do in these assays?
KB-3-1 tox: inactive; RGS4 inh: -24%; KB-V1 cytotox: inactive; TSG101-PTAP inh: -6%; MCF10A rereplic: 15µM*; SW480 rerep: inconclusive

What do the screens show for `CC(C)CC(NC(=O)OCc1ccccc1)C(=O)NC(Cc1c[nH]c2ccccc12)C(=O)O` (configuration not stated)?
KB-3-1 tox: inactive; KB-V1 cytotox: inactive

How did COC(=O)C1=C(C)OC(N)=C(C#N)C1c1ccccc1 (configuration not stated) do in these assays?
KB-3-1 tox: inactive; RGS4 inh: -18%[56.9 µM]; KB-V1 cytotox: inactive; TSG101-PTAP inh: -7%; MCF10A rereplic: -3%; SW480 rerep: 1%

What do the screens show for `CC1=C(C(=O)OC2CCCCCC2)C(c2ccc(C)o2)C2=C(CCCC2=O)N1` (configuration not stated)?
KB-3-1 tox: inactive; RGS4 inh: 22%; KB-V1 cytotox: inconclusive; TSG101-PTAP inh: -12%; MCF10A rereplic: 23%; SW480 rerep: inconclusive

How did Cc1ccc(/C(=N/Nc2ncnc3ccccc23)C(=O)O)cc1 do in these assays?
KB-3-1 tox: inactive; RGS4 inh: -24%; KB-V1 cytotox: inactive; TSG101-PTAP inh: -5%; MCF10A rereplic: 12%; SW480 rerep: 18µM*

Results for CCN(CC)c1ccc(/C=N/NC(=O)CNC(=O)C2COc3ccccc3O2)c(O)c1 (configuration not stated) ?
KB-3-1 tox: inconclusive; RGS4 inh: -12%; KB-V1 cytotox: inconclusive; TSG101-PTAP inh: 0%; MCF10A rereplic: 6.5µM*; SW480 rerep: 6.5µM*

Results for Cc1ccnc2ccc(I)cc12 ?
KB-3-1 tox: inactive; KB-V1 cytotox: inactive

Results for COCCCn1c(SCC(=O)N2CCOCC2)nc2ccccc2c1=O ?
KB-3-1 tox: inactive; RGS4 inh: -11%; KB-V1 cytotox: inactive; TSG101-PTAP inh: 0%; MCF10A rereplic: 5%; SW480 rerep: -48%

How did CC(=O)c1c(C)[nH]c(C(=O)Nc2ccc(C)c(S(=O)(=O)Nc3ccc(C)cc3C)c2)c1C do in these assays?
KB-3-1 tox: inactive; RGS4 inh: 23%[11.4 µM]; KB-V1 cytotox: inactive; TSG101-PTAP inh: -9%; MCF10A rereplic: 12µM*; SW480 rerep: 16µM*
